# Assay results taken from the supplement of paper PMC8371130.
# Where a name gives a salt, the structure may show the parent alone.
# Tested on: HL-1
# Test: relative cell viability (CellTiter-Glo) vs DMSO control (% of DMSO control); higher = more viable cells
# How it was run: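 Plating of HL-1 mouse atrial cardiomyocytes at 1000 cells per well in 384-well plates was done together with compounds at 40, 200, 1000 or 5000 nM in 0.01% DMSO. A day later the cells faced 48 h of 1% O2 and then 24 h of reoxygenation, or matching normoxia. Viability was measured via CellTiter-Glo luminescence and set relative to vehicle-treated control cells.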
# [1] = oxygen condition: hypoxia 48 h (1% O2) + reoxygenation 24 h, 40 nM
# [2] = oxygen condition: hypoxia 48 h (1% O2) + reoxygenation 24 h, 200 nM
# [3] = oxygen condition: hypoxia 48 h (1% O2) + reoxygenation 24 h, 1000 nM
# [4] = oxygen condition: hypoxia 48 h (1% O2) + reoxygenation 24 h, 5000 nM
# [5] = oxygen condition: normoxia 72 h, 40 nM
# [6] = oxygen condition: normoxia 72 h, 200 nM
# [7] = oxygen condition: normoxia 72 h, 1000 nM
# [8] = oxygen condition: normoxia 72 h, 5000 nM
Structure (SMILES),relative cell viability [1],relative cell viability [2],relative cell viability [3],relative cell viability [4],relative cell viability [5],relative cell viability [6],relative cell viability [7],relative cell viability [8]
C#C[C@]1(O)CC[C@H]2[C@@H]3CCc4cc(OC)ccc4[C@H]3CC[C@@]21C [Mestranol],101,106,101,101,99.9,97.3,103,85.7
COC(=O)C1=C(C)NC(C)=C(C(=O)OCCN(C)Cc2ccccc2)C1c1cccc([N+](=O)[O-])c1 (stereo not drawn) [Nicardipine HCl],107,111,112,114,107,106,105,122
COc1ccc(Cl)cc1C(=O)NCCc1ccc(S(=O)(=O)NC(=O)NC2CCCCC2)cc1 [Glyburide],103,106,103,104,103,103,108,109
Cc1c(-c2ccccc2)oc2c(C(=O)OCCN3CCCCC3)cccc2c1=O [Flavoxate HCl],96.7,102,108,108,103,101,106,109
COc1cc2c(cc1OC)CC(=O)N(CCCN(C)C[C@H]1Cc3cc(OC)c(OC)cc31)CC2 [Ivabradine HCl],108,106,107,106,105,106,102,106
CC(=O)Nc1ccccc1 [Acetanilide],96.5,98.9,100,111,101,94.9,98,105
NC(=O)c1ncn([C@@H]2O[C@H](CO)[C@@H](O)[C@H]2O)c1O [Mizoribine],103,109,115,108,111,104,103,110
CNC(=O)c1ccccc1Sc1ccc2c(/C=C/c3ccccn3)n[nH]c2c1 [Axitinib],110,114,117,116,105,108,112,111
CC(C)NCC(O)COc1cccc2ccccc12 (stereo not drawn) [Propranolol HCl],99.8,109,103,109,107,100,92.5,106
CCCCOc1cc(C(=O)OCCN(CC)CC)ccc1N [Oxybuprocaine HCl],106,106,108,108,103,102,113,112
CN(C)/N=N/c1[nH]cnc1C(N)=O [Dacarbazine],97.5,107,110,113,105,106,107,113
C=CC[C@@H]1/C=C(\C)C[C@H](C)C[C@H](OC)[C@H]2O[C@@](O)(C(=O)C(=O)N3CCCC[C@H]3C(=O)O[C@H](/C(C)=C/[C@@H]3CC[C@@H](O)[C@H](OC)C3)[C@H](C)[C@@H](O)CC1=O)[C@H](C)C[C@@H]2OC,102,105,102,101,109,106,106,105
CNNCc1ccc(C(=O)NC(C)C)cc1 [Procarbazine HCl],109,101,96.6,108,97.6,101,97.9,113
Cc1onc(-c2ccccc2)c1-c1ccc(S(N)(=O)=O)cc1 [Bextra],101,97.9,104,107,103,100,95.1,111
COc1cc2nc(N(C)CCCNC(=O)C3CCCO3)nc(N)c2cc1OC (stereo not drawn) [Alfuzosin hydrochloride],103,106,99.9,106,103,107,114,112
CCCS(=O)(=O)Nc1ccc(F)c(C(=O)c2c[nH]c3ncc(-c4ccc(Cl)cc4)cc23)c1F [Vemurafenib],102,111,107,111,104,96.2,106,118
CC(=O)/N=c1/sc(S(N)(=O)=O)nn1C [Methazolamide],100,109,108,109,110,105,99.7,108
CCOc1ccccc1OC(c1ccccc1)C1CNCCO1 (stereo not drawn) [Reboxetine mesylate],105,102,105,122,115,99.7,108,119

Structure (SMILES),relative cell viability [1],relative cell viability [2],relative cell viability [3],relative cell viability [4],relative cell viability [5],relative cell viability [6],relative cell viability [7],relative cell viability [8]
Cc1onc(-c2ccccc2Cl)c1C(=O)N[C@@H]1C(=O)N2[C@@H]1SC(C)(C)[C@@H]2C(=O)O [Cloxacillin sodium],96,106,106,107,101,102,102,100
NC(=O)CC[C@H](N)C(=O)O [L-Glutamine],98.4,99.1,103,105,102,97.4,114,113
CCCC(CCC)C(=O)O [Divalproex sodium],98.3,109,102,111,99.9,106,106,118
O=C(O)c1ccc(NC(=O)[C@H](Cc2ccc(O)cc2)NC(=O)c2ccccc2)cc1 [Bentiromide],104,104,101,102,103,106,99.5,111
CCOC(=O)[C@H](CCc1ccccc1)N[C@@H](C)C(=O)N1[C@H](C(=O)O)C[C@@H]2CCC[C@@H]21 [Ramipril],100,115,113,123,112,105,117,116
O=C1NC(=O)C(c2ccccc2)(c2ccccc2)N1 [Phenytoin],98.3,97.9,98.1,103,95.4,61.2,93.3,99.4
O=C(O)c1cccnc1 [Niacin],107,107,98,109,110,111,106,93.9
CCCCCCCCOc1ccccc1C(=O)Nc1ccc(C(=O)OCC[N+](C)(CC)CC)cc1 [Otilonium Bromide],101,107,108,114,107,105,110,114
O=c1c(-c2ccc(O)cc2)coc2cc(O)cc(O)c12 [Genistein],104,106,113,110,111,104,106,111
O=C1CCc2cc(OCCCCc3nnnn3C3CCCCC3)ccc2N1 [Cilostazol],107,107,111,107,105,108,106,109
Nc1nnc(-c2cccc(Cl)c2Cl)c(N)n1 [Lamotrigine],107,102,108,117,106,96.1,115,117
CS(=O)(=O)Nc1ccc([N+](=O)[O-])cc1Oc1ccccc1 [Nimesulide],105,105,109,103,108,105,102,104
COc1ccc2cccc(CCNC(C)=O)c2c1 [Agomelatine],96.1,109,84.5,113,94.3,90.4,132,111
C[C@@H](Oc1cc(-c2cnn(C3CCNCC3)c2)cnc1N)c1c(Cl)ccc(F)c1Cl [Crizotinib],94.3,92.1,99.2,70.3,98.8,98.6,87.4,52
C[C@H](Cc1cc2c(c(C(N)=O)c1)N(CCCO)CC2)NCCOc1ccccc1OCC(F)(F)F [Silodosin],106,98.3,102,105,102,104,108,104
CCOc1nc2cccc(C(=O)O)c2n1Cc1ccc(-c2ccccc2-c2noc(=O)[nH]2)cc1 [Azilsartan],104,108,111,115,109,110,114,111
O=C1CCc2ccc(OCCCCN3CCN(c4cccc(Cl)c4Cl)CC3)cc2N1 [Aripiprazole],98.7,104,97,97.8,99,99.7,98.7,99.9
OC[C@@H](O)[C@@H](O)[C@H](O)[C@@H](O)CO [Sorbitol],93,101,98,101,100,106,97.9,97.5
